From PubChem BioAssay (NCI)
This is part of a sample that, as a whole, favours compounds with a hit. Of some 83,000 tested, about 20% had one in any assay.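 Treatment: one concentration, 48 hours, 96-well format. Scoring: percent growth, with anything below 10 considered active.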 The source made the active and inactive calls.

Tests used:
Test in all cases: NCI-60 one-dose screen, 48 h (100 = growth as untreated, 0 = no growth, -100 = all killed)
Details in all cases: 10 µM unless noted
[1] = test system: NCI-H23 lung
[2] = test system: NCI-H322M lung
[3] = test system: HOP-62 NSCLC
[4] = test system: NCI-H460 lung
[5] = test system: HOP-92 NSCLC
[6] = test system: NCI-H522 lung
[7] = test system: 786-0 renal
[8] = test system: COLO 205 colon
[9] = test system: DU-145 prostate
[10] = test system: K-562 leukemia
[11] = test system: MALME-3M melanoma
[12] = test system: MDA-MB-231 breast
[13] = test system: SF-268 CNS
[14] = test system: SF-295 CNS
[15] = test system: SF-539 CNS
[16] = test system: UACC-257 melanoma
[17] = test system: M14 melanoma
[18] = test system: HCT-15 colon
[19] = test system: A549/ATCC NSCLC
[20] = test system: RXF 393 renal

Measured: growth

COC(=O)/C(=C\c1c(C)[nH]c2ccccc12)S(=O)(=O)c1ccccc1
inactive: [1] 18.6% | [2] 47.5% | [3] 29.8% | [5] 21.5% | [6] 31.9% | [7] 48% | [8] 31.8% | [10] 14.4% | [11] 45.8% | [12] 90% | [14] 16.6% | [16] 29.4% | [17] 33.7% | [18] 23.8%
active: [4] -7.04% | [9] -53.4% | [13] 2.87% | [15] -24.3%

O=C1CCC(N2C(=O)c3cccc(NCCCCCCOc4ccc(Nc5nccc(Nc6ccccc6)n5)cc4)c3C2=O)C(=O)N1 (stereo not drawn)
inactive: [1] 62.6% | [2] 91.6% | [3] 84.2% | [4] 83.6% | [5] 84.1% | [6] 76.6% | [19] 81.6% | [7] 91.9% | [9] 97.8% | [10] 46.8% | [11] 76.7% | [12] 86.6% | [20] 94.7% | [13] 88.7% | [14] 73.3% | [15] 89.1% | [16] 73.1% | [17] 88.1% | [18] 86.7%

CC1CCCCN1CCCNC(=O)c1ccc2c(c1)sc1nc(-c3ccc(F)cc3)cn12 (stereo not drawn)
inactive: [1] 92.1% | [2] 107% | [3] 90.9% | [4] 102% | [5] 83.1% | [6] 102% | [7] 78.8% | [8] 98% | [9] 105% | [10] 77% | [11] 98.3% | [12] 75.2% | [20] 91.7% | [13] 92.8% | [14] 109% | [15] 98.6% | [16] 124% | [17] 97.1% | [18] 104%

CC1(C)CC2(C)OC2C2(C1)N=NC(=Nc1ccccc1)O2 (stereo not drawn)
inactive: [1] 88.9% | [2] 103% | [3] 60.9% | [4] 79.5% | [5] 87.6% | [6] 15.1% | [7] 36.3% | [8] 73% | [9] 67.2% | [10] 19.5% | [11] 57.1% | [12] 91.8% | [13] 83.3% | [14] 65.6% | [15] 83.7% | [16] 64.2% | [17] 65.4%
active: [20] -1.33% | [18] 9.91%

CCn1c(Cc2ccccc2Nc2c(Cl)cccc2Cl)nnc1SCC(=O)NN1C(=O)/C(=C/c2cccc(OC)c2OC)SC1=S
inactive: [1] 98.4% | [2] 99% | [3] 98.6% | [4] 103% | [5] 96.9% | [6] 86.8% | [7] 104% | [8] 112% | [9] 105% | [10] 89.7% | [11] 97.1% | [12] 102% | [20] 112% | [13] 96.1% | [14] 95% | [15] 101% | [16] 101% | [17] 103% | [18] 99.8%

O=C(Cn1cc(COc2ncnc3c2cnn3-c2ccccc2)nn1)Nc1ccccn1
inactive: [1] 96.6% | [2] 93.6% | [3] 91.5% | [4] 101% | [5] 75.2% | [6] 87.6% | [19] 94.2% | [7] 104% | [9] 101% | [10] 96.7% | [11] 94.5% | [12] 85.2% | [20] 112% | [13] 92.9% | [14] 102% | [15] 89.1% | [16] 98.4% | [17] 97.4% | [18] 101%

CNCCNc1nc2ccccc2c2c(=O)c3cc(F)ccc3sc12
inactive: [1] 90.9% | [2] 42.4% | [3] 46% | [5] 19.2% | [6] 33.8% | [7] 42.5% | [9] 12% | [11] 68.1% | [12] 19.5% | [20] 62% | [13] 44.3% | [14] 95.2% | [15] 71.6% | [16] 54.4% | [18] 13.6%
active: [4] -65.8% | [19] -56.3% | [10] -47.1% | [17] 1.91%

Cc1ccc2c(n1)C(=O)C(Oc1ccc(Br)cc1)=CC2=O
active: [6] -27%
inactive: [1] 94.5% | [2] 99.6% | [3] 116% | [4] 99.1% | [5] 108% | [19] 100% | [7] 104% | [9] 110% | [10] 77% | [11] 115% | [12] 91.1% | [20] 104% | [13] 88.4% | [14] 103% | [15] 104% | [16] 106% | [17] 94.9% | [18] 84.7%

COc1ccc2occ(C3=C(c4c[nH]c5ccccc45)C(=O)NC3=O)c2c1
inactive: [1] 62.2% | [2] 79% | [3] 41.6% | [4] 22.5% | [5] 67.2% | [6] 33% | [19] 40.8% | [7] 74.7% | [9] 92.1% | [10] 21.6% | [11] 46.7% | [12] 28% | [20] 34.5% | [13] 52% | [14] 35.6% | [15] 51.8% | [16] 76.3% | [17] 27.3% | [18] 24.1%

CCOc1cc2c(cc1OCC)C(c1cc(C)c(O)c(C)c1)NCC2 (stereo not drawn)
inactive: [1] 100% | [2] 92.2% | [3] 107% | [4] 100% | [5] 88.5% | [6] 91% | [7] 94.3% | [8] 106% | [9] 111% | [10] 78.6% | [11] 99.1% | [12] 95.7% | [20] 99.4% | [13] 103% | [14] 93.1% | [15] 109% | [16] 94.3% | [17] 98.5% | [18] 91.2%

O=C(Nc1ccc(N2CCNCC2)cc1)c1[nH]ncc1Nc1cc(Oc2ccccc2)ncn1
inactive: [1] 20.6% | [9] 15.9% | [11] 58.4% | [13] 35% | [16] 29.7% | [17] 12.9%
active: [2] -5.19% | [3] 3.29% | [4] -47.1% | [5] -21% | [6] 8.05% | [7] 2.25% | [8] -49.1% | [10] 8.34% | [12] -20.9% | [20] -89.2% | [14] -70.2% | [15] -46.2% | [18] -35.9%

O=c1[nH]nnc2c1ncn2C1OC(CO)C(O)C1O (stereo not drawn)
inactive: [1] 63.3% | [2] 71.1% | [3] 66.7% | [4] 33.1% | [5] 35.7% | [6] 58% | [7] 54.4% | [8] 34.4% | [9] 26.8% | [10] 31.5% | [11] 57.5% | [12] 55.2% | [20] 80.7% | [13] 67.6% | [14] 20.2% | [15] 67.2% | [16] 65.2% | [17] 36.2% | [18] 66.5%

CCCCN1CCN(c2ccc3nc(-c4ccc5nc(-c6ccc(OC)c(OC)c6)[nH]c5c4)[nH]c3c2)CC1
inactive: [2] 10.1% | [5] 60.7% | [19] 28.4% | [13] 20.7% | [14] 10.6% | [18] 46.1%
active: [1] -66.1% | [3] -1.2% | [4] -35% | [6] -36.8% | [7] -85.9% | [9] 2.42% | [10] -15.5% | [11] -62.3% | [12] -38.1% | [20] -98.5% | [15] -81.9% | [16] -3.47% | [17] -52.5%

CC1(O)COCCCCOc2c(CN)cccc2NC(=O)c2nc(cnc2N)-c2ccc(cc2)S(=O)(=O)C(C)(C)C1 (stereo not drawn)
active: [1] -66.7% | [2] -1.9% | [3] -25.5% | [4] -61.9% | [5] -5.59% | [6] -40.5% | [7] -58% | [8] -47.9% | [9] -73.4% | [10] 0.195% | [11] -86.6% | [12] -76.3% | [20] -76.2% | [13] -66.6% | [14] -90.3% | [15] -93.4% | [16] -66.4% | [17] -76.7% | [18] -82.7%

Cc1c(-c2csc(-n3nc(C(F)(F)F)cc3C(F)(F)F)n2)no[n+]1[O-]
inactive: [1] 98.4% | [2] 98.8% | [3] 100% | [4] 98.9% | [5] 96.3% | [6] 87.4% | [7] 97.5% | [8] 112% | [9] 105% | [10] 93.1% | [11] 96.8% | [12] 96.5% | [20] 101% | [13] 96.1% | [14] 93.9% | [15] 99.1% | [16] 98.5% | [17] 90.2% | [18] 95.4%

COc1ccc(Cn2cc(Cn3c(=O)c(-c4nc5ccccc5[nH]4)cc4ccccc43)nn2)c(OC)c1OC
inactive: [2] 18% | [8] 13.5% | [11] 24.6% | [16] 46.9% | [18] 11.1%
active: [1] 4.71% | [3] 9.29% | [4] 1.94% | [5] -2.19% | [6] -1.1% | [7] -50.1% | [9] -59.6% | [10] 9.91% | [12] 1.9% | [20] -28.4% | [13] 2.39% | [14] 1.99% | [15] -28.6% | [17] -50.3%
